Bioassay records (PubChem)
KDM5B inhibitor = blocks human KDM5B histone demethylase activity; Potency, µM (doses to about 57.7 µM), usual class: inhibitors; 2.6% of 220,000 active; AID 1347165; Q9UGL1; KDM5B demethylase, FDH-coupled NADH fluorescence (FDH is formaldehyde dehydrogenase); active = well fitted inhibition curve with a large enough effect; note: nearly all actives have a fitted effect of over 70% in size
Target sequence (Q9UGL1 whole entry, looked up): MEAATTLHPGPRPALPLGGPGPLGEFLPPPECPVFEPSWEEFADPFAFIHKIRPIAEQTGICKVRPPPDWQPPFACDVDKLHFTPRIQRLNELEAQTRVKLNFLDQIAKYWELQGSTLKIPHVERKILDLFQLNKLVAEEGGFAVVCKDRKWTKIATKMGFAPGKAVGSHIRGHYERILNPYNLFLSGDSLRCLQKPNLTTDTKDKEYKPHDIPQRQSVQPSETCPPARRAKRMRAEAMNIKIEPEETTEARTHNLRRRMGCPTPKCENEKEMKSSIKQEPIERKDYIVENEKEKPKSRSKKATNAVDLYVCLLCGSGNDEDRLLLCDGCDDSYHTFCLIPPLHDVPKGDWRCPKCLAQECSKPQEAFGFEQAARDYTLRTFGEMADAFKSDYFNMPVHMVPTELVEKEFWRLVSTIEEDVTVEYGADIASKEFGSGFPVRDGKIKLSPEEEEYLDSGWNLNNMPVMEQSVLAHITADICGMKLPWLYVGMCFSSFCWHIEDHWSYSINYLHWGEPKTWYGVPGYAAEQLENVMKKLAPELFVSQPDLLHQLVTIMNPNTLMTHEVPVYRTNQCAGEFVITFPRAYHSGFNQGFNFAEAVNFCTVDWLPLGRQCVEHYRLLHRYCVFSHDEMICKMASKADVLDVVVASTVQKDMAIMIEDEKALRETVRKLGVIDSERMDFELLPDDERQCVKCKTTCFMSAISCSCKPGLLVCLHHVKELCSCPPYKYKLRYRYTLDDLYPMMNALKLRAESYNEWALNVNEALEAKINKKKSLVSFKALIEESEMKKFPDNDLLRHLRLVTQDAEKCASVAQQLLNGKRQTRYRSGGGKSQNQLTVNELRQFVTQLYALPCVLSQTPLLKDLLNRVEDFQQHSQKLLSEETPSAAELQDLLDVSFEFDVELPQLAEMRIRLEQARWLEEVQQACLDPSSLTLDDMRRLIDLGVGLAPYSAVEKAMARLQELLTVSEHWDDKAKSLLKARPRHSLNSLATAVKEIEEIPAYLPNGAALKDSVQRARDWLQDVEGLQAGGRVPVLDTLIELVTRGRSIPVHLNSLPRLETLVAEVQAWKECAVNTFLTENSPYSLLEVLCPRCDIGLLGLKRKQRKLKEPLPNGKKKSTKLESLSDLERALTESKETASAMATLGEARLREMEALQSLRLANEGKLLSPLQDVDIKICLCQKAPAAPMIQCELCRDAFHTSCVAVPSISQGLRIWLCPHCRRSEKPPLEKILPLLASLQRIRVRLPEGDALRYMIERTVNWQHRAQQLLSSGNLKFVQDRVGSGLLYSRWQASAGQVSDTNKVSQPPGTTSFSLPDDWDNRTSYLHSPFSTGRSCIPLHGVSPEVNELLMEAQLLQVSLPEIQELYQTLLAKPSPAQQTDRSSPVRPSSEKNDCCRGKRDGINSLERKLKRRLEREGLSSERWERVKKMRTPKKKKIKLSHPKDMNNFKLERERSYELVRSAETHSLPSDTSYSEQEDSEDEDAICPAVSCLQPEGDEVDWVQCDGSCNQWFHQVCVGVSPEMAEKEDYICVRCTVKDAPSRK
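Inhibition is measured as reduced NADH fluorescence generation from FDH coupling to formaldehyde release. Truncated KDM5BΔAP at 200 nM final acts on H3K4me3 peptide (12.5 µM in substrate mix) in pH 7.5 HEPES buffer with Tween-20, 30 min, room temperature.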
A number is an active result; n = inactive. The full list was thinned out, with hits kept by preference.

SMILES	KDM5B inhibitor
CC(=O)NC(CO)C(=O)N1CCc2onc(-c3cccc4ccccc34)c2C1 (stereo not given)	32µM
CC(Cn1cccn1)NC(=O)N1CCN(Cc2ccncc2)CC1 (stereo not given)	n
Cc1cnc(NC(=O)c2ccc3c(c2)OCCN(c2ccccc2)C3)s1	28µM
COCCn1c(C(=O)NCc2cccnc2)nc2ccccc2c1=O	n
Cc1ccc(C(=O)CC(SCC(=O)O)c2ccc(Cl)cc2)cc1 (stereo not given)	n
COC[C@@H]1CN(C(=O)c2cc3ccccc3[nH]2)C[C@H]1c1ccncc1	n
COc1cccc(C(=O)NCCc2csc(-c3cccc(F)c3)n2)c1OC	n
O=C1N[C@H](CC(=O)N2CCN(c3ccc(F)cc3)CC2)C(=O)Nc2ccccc21	n
COc1ccc(-c2cc3c(=O)n(CCNC(=O)c4cccc(OC)c4OC)ccn3n2)cc1	25µM
CSc1ccccc1OCc1cc(C(=O)NCCN2CCCCC2CO)no1 (stereo not given)	n
CN(CC(=O)Nc1ccc(Cl)c(C(F)(F)F)c1)CC(=O)NC1CCCC1	n
CC(C)(C)C(=O)N1CC[C@@H](CC(=O)O)[C@@H](CC2=NCCc3ccc(C(C)(C)C)cc32)C1	n
CN1C(=O)c2cccn2CC1CNC(=O)c1cccs1 (stereo not given)	n
O=S(=O)(c1cccnc1)N1CCCCC1CCN1CCOCC1 (stereo not given)	n
COc1ccccc1-c1nc(C2CC(=O)N(C3CCCCC3)C2)no1 (stereo not given)	20µM
CCc1ccc(C(C)NC(=O)CN(C)Cc2ccc(C)o2)cc1 (stereo not given)	n
Cc1oc(-c2ccccc2)nc1CS(=O)CC(=O)N1CCc2ccccc21 (stereo not given)	n
O=C(CCC(=O)c1cccs1)Nc1cccc(N2CCCC2=O)c1	n
Cc1sc2nc(C(C)Sc3nnnn3C(C)(C)C)[nH]c(=O)c2c1C (stereo not given)	n
CCn1ncc(N2CCCC(CC(=O)N3CCN(c4ccccn4)CC3)C2)cc1=O (stereo not given)	n
COCCn1c(=O)c2c(n1Cc1ccccc1)CN(C(=O)Cc1cccc(F)c1)CC2	n
O=C1Nc2ccc(-c3ccc(Cl)cc3)cc2C(=O)N2CCN(C(=O)c3cccs3)C[C@H]12	n
COc1ccc(Cc2nc3nccc(-c4cccnc4)n3n2)cc1	n
Cc1ccsc1C(=O)NCC1Cn2cccc2CN1C (stereo not given)	32µM
CCCCN(C)C(=O)c1sc2nc(C(C)(C)C)nc(C)c2c1C	n
SMILES	KDM5B inhibitor
O=C(NC1CCN(Cc2ccccc2)C1)c1c[nH]c2ccccc12 (stereo not given)	n
O=C(NC(=S)Nc1ccc(CN2CCOCC2)cc1)c1cccc(F)c1	n
CC(NC(=O)C(C)(C)C)c1ccc2c(c1)CCCC2 (stereo not given)	n
COc1ccc(C(=O)NCCCc2ccccc2)cc1	n
O=C(NC1CCCN(c2cc(-c3ccccc3)[nH]n2)C1)c1cccc(F)c1 (stereo not given)	n
CCCNC(=O)CC1COc2ccc(C(=O)NCCOC)cc2N1C (stereo not given)	28µM
CC(C)c1ccc(S(=O)(=O)N(C)CC2CCOCC2)cc1	n
Nc1ccc2ncnc(N3CCCCC3)c2c1	28.2µM
COc1ccc(C(=O)NCCONC(=O)c2ccc(OC)cc2)cc1	n
COc1ccc(C(C)=O)cc1COC(=O)c1ccc(C#N)cc1	n
CC1(C)Cc2c(sc3ncn4nc(-c5cccc(O)c5)nc4c23)CO1	n
COc1ccc(-c2ccnc3nc(C4CCC4)nn23)c(F)c1	28µM
CCc1ccccc1OCC(=O)OCc1ccc(Cl)cc1	n
Cc1cccc(NC(=O)N2CC(Oc3ccc(-c4nc(-c5ccccc5)no4)cc3)C2)c1	13µM
COc1ccccc1C(=O)N1CCCn2nc(C)c(-c3ccccc3C(C)C)c21	n
O=C(NC1CCN(c2cc(-c3ccc(F)cc3)[nH]n2)CC1)c1ccccc1Cl	n
CNC(=O)c1cc(-c2ccc(F)cc2OC)cc2c1OCCN2Cc1cccnc1	40µM
O=C(NCC1CC1)c1nc2c(o1)CCN(Cc1cccc(F)c1)CC2	n
CCCCc1ncc(CN2CCCC(c3cccc(C(=O)O)c3)C2)[nH]1 (stereo not given)	n
CCCCN1C(=O)C2(/C(=C(\O)c3ccc(OC)c(C)c3)C(=O)C(=O)N2CCOC)c2ccccc21 (stereo not given)	n
COCCn1cc2c3c(cccc31)CN(C(=O)c1cccc(C(F)(F)F)c1)CC2	28µM
Cc1ccc(NC(=O)Cn2nc3c(cc2=O)CCCCC3)cc1C	n
CC(=O)N1CCN([C@H]2[C@@H]3OC[C@@H](O3)[C@@H](NC(=O)Nc3ccc(F)cc3)[C@@H]2O)CC1	n
O=C(NCc1ccco1)c1cc(-c2ccccc2F)cc2c1OCCN2Cc1cccnc1	28.2µM
Nc1nnnn1NCc1ccc(-c2ccc(Cl)cc2)o1	n
SMILES	KDM5B inhibitor
O=C(CCn1cncn1)N1CCC(c2cc(-c3ccccc3Cl)n[nH]2)CC1	n
Cc1ccccc1C(=O)NC1CCCN(c2cc(-c3ccc(F)cc3)[nH]n2)C1 (stereo not given)	n
Cc1cccc(NC(=O)COc2ncnc3ccc(Br)cc23)c1	n
Cc1ccc(CC(=O)NCCc2ccccn2)cc1	n
O=C(N/N=C/c1ccc(Cl)s1)c1ccc2ccccc2c1	n
O=c1[nH]c(-c2cccc(O)c2)nc2c1Cc1c(ccc3ccccc13)O2	n
O=C1COc2ccc(-c3ccncc3)nc2CN1Cc1ccccc1	35.5µM
COC(=O)Nc1ccc(CNCc2ccccn2)cc1	n
CC(OC(=O)c1cc(=O)c2cc(Cl)ccc2o1)C(=O)N(C)c1ccccc1 (stereo not given)	n
COc1ccc2[nH]c3c(c2c1)CCNC31CCN(Cc2ccc(C)o2)CC1	20µM
O=C(c1ccoc1)N1CCC(c2noc(C3CC3)n2)C1 (stereo not given)	n
COc1ccc(C(=O)Nc2nc3c(s2)C[C@@H]2[C@](C)(CO)[C@H](O)CC[C@@]2(C)[C@@H]3CC(=O)N2CCC(C)CC2)cc1	28µM
N=C(N)SCCSc1cc(Cl)ccc1Cl	n
CCNC(=S)NNC(=O)C(C)(C)O	n
C=C(Br)CN1CCOCC1	n
COc1ccc(NC(=O)c2cc3n(n2)CC(c2ccc(Cl)cc2)OC3)cc1Cl (stereo not given)	25µM
Cc1ccc(CN2CCC(CNC(=O)Nc3cccc(C(F)(F)F)c3)CC2)cc1	n
Cc1nc(NCc2ccccc2)sc1C(=O)NCCC(C)C	n
COc1ccc(-c2cnc3[nH]cc(CC(=O)NCc4cnccn4)c3c2)cc1	n
O=C(NC1CC1)c1cc(Br)cn2ccnc12	40µM
Cc1noc([C@@H]2CN(C(=O)CCc3c[nH]c4ccccc34)C[C@H]2CO)n1	n
CNC(=O)N1CCC(C2CCN(S(=O)(=O)c3ccc(F)cc3)C2)CC1 (stereo not given)	n
COC(=O)[C@@H]1Cc2c([nH]c3ccccc23)[C@H]2C[C@@H](NCCCn3ccnc3)C[C@@H](c3ccc(Cl)c(F)c3)N21	n
CN1CCCC(CN(C)C(=O)c2cc(-c3cnn(CCO)c3)nc3ccccc23)C1 (stereo not given)	31.6µM
O=C(NCc1cccnc1N1CCOCC1)c1cnn(-c2ccc(Cl)cc2)c1	n
CC(C)c1ccccc1NC(=O)COc1ncnc2ccc(Br)cc12	n
